Reference: PubChem BioAssay AID1961 (Sanford-Burnham Center for Chemical Genomics, 2009)
In all, about 290,000 compounds went through this assay and about 140 (0.048%) were called active. The sample holds actives, similar compounds and a random draw of the others, so the mix is not that of the screen.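 Rule for the calls: active = activation above 40% with more than 50 cells counted in the well; inconclusive = wells holding fewer than 50 cells, flagged as toxic or sparse; inactive = the rest.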

Assays:
[1] = selective activators of receptor GPR55 – imaging, U2OS cells, beta-arrestin-GFP redistribution, primary screen (AID 1961); details: measured here: cytotoxicity, cells analyzed, at 10 µM;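 note: U2OS osteosarcoma cells stably expressing GPR55 and beta-arrestin-GFP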;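 for activation: plate controls were DMSO negative control for no effect and LPI positive control for full effect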
[2] = target: G-protein coupled receptor 55 (Homo sapiens) (UniProt Q9Y2T6); test: as above; details: at 10 µM, stronger effect = higher value
Chain of G-protein coupled receptor 55 (Homo sapiens) (Q9Y2T6 whole entry, looked up): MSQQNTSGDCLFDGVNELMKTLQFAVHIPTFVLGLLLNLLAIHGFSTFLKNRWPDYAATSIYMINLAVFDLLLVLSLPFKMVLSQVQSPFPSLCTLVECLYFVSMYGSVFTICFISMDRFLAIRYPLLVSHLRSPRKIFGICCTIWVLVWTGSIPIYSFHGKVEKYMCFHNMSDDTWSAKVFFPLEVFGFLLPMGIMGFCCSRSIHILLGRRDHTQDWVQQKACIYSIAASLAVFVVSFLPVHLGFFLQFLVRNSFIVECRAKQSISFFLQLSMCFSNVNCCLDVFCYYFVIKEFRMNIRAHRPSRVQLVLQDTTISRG

CCc1ccccc1NC(=O)c1ccc(-c2csc(C)n2)cc1
cell count [1]: 398 cells | activation [2]: -0.1% (inactive)

CCOC(=O)C(CC)(CCC(=O)OC)c1csc(Nc2ccccc2O)n1 (centres undefined)
cell count [1]: 367 cells | activation [2]: -0.1% (inactive)

Cc1ccc(C(=O)NC(=S)/C=C2\N(C)c3ccccc3C2(C)C)cc1
cell count [1]: 272 cells | activation [2]: 0.2% (inactive)

CCOC(=O)CSc1nc2c([nH]c3ccccc32)c(=O)n1C
cell count [1]: 345 cells | activation [2]: -0.1% (inactive)

Cc1cccc(NS(=O)(=O)c2cc([N+](=O)[O-])ccc2C)n1
cell count [1]: 419 cells | activation [2]: -0.1% (inactive)

Cc1cccc2nc(COc3ccc4ccccc4c3Br)cn12
cell count [1]: 340 cells | activation [2]: 0.4% (inactive)

CC(C)(C)NC(=O)CSc1nc(N)c(NC(=O)c2ccccc2F)c(=O)[nH]1
cell count [1]: 255 cells | activation [2]: 0% (inactive)

CCOc1ccc(NC(=O)C2CC(=O)N(c3cc(C)cc(C)c3)C2)cc1 (centres undefined)
cell count [1]: 314 cells | activation [2]: -0.1% (inactive)

COC(=O)c1cc(OC)c(OC)cc1NC(=O)CC1CCCCC1
cell count [1]: 320 cells | activation [2]: -0.2% (inactive)

Cc1ccc(NC(=O)CS(=O)CC(=O)NC23CC4CC(CC(C4)C2)C3)cc1 (centres undefined)
cell count [1]: 322 cells | activation [2]: 0% (inactive)

CC(=O)N1CC=C2C(C#N)=C(N)C(C#N)(C#N)C(C)C2C1 (centres undefined)
cell count [1]: 315 cells | activation [2]: -0.2% (inactive)

CNC(=O)CSc1nnc(-c2cccs2)o1
cell count [1]: 345 cells | activation [2]: 0.3% (inactive)

CCCCCCCCCCOC(=O)Cn1c(COc2ccccc2C)[n+](C)c2ccccc21
cell count [1]: 386 cells | activation [2]: 17.1% (inactive)

CCCCCCCCCCOC(=O)Cn1c(COc2ccccc2OC)[n+](C)c2ccccc21
cell count [1]: 361 cells | activation [2]: 32.1% (inactive)

Cc1ccc(SC[C@H](Cc2ccccc2)N2CCN(CCc3ccccc3)CCC2=O)cc1
cell count [1]: 347 cells | activation [2]: -0.1% (inactive)

CN1/C(=C\C(=S)NC(=O)c2ccccc2Cl)C(C)(C)c2ccccc21
cell count [1]: 357 cells | activation [2]: -0.2% (inactive)

Cc1ccc(S(=O)(=O)NC2=C(N3CCN(c4ccccc4F)CC3)C(=O)c3ccccc3C2=O)cc1
cell count [1]: 421 cells | activation [2]: -0.1% (inactive)

C=CCSc1nnc2n(CCc3ccccc3)c(=O)c3c4c(sc3n12)COC(C)(C)C4
cell count [1]: 369 cells | activation [2]: -0.1% (inactive)

COc1ccccc1NS(=O)(=O)c1cc([N+](=O)[O-])ccc1N/N=C/c1sc(N2CCOCC2)nc1-c1ccccc1
cell count [1]: 331 cells | activation [2]: 48.8% (active)

Cc1ccc(C(=O)NC2(C(F)(F)F)NC(=O)N(c3ccc(Cl)cc3)C2=O)cc1 (centres undefined)
cell count [1]: 333 cells | activation [2]: -0.3% (inactive)

Cn1c(SCC(=O)NNC(=O)Nc2ccc(Cl)cc2)nnc1-c1ccccc1
cell count [1]: 332 cells | activation [2]: -0.1% (inactive)

CCCN1C(=O)/C(=C2/C=Cc3ccccc3N2CC)SC1=S
cell count [1]: 237 cells | activation [2]: -0.4% (inactive)

CC(=O)NC1(C(F)(F)F)C(=O)N(Cc2ccccc2)C2=C1C(=O)CC(C)(C)C2 (centres undefined)
cell count [1]: 419 cells | activation [2]: 0.2% (inactive)

CNc1nc(-c2ccc(Cl)cc2)cs1
cell count [1]: 302 cells | activation [2]: -1% (inactive)

COc1ccc(CN2CCNC(=O)C2CC(=O)NC2CCC2)c(OC)c1 (centres undefined)
cell count [1]: 341 cells | activation [2]: -0.1% (inactive)

O=C(Nc1ccc2c(c1)C(=O)OC2)c1ccc(F)cc1F
cell count [1]: 353 cells | activation [2]: -0.2% (inactive)

O=S(=O)(c1cccc(-c2nn3c(-c4ccncc4)nnc3s2)c1)N1CCOCC1
cell count [1]: 342 cells | activation [2]: -0.2% (inactive)

FC(F)(F)c1cc(C(F)(F)F)c2ccc(N/N=C/c3cccc(Cl)c3)nc2n1
cell count [1]: 390 cells | activation [2]: 59.1% (active)

CCOCCCNc1nc2c(C)cccn2c(=O)c1/C=C1\SC(=S)N(C(C)CC)C1=O (centres undefined)
cell count [1]: 390 cells | activation [2]: 69.7% (active)

Cc1ccc(NC(=S)Nc2ccc(S(=O)(=O)Nc3ncccn3)cc2)c(C)c1
cell count [1]: 327 cells | activation [2]: -0.2% (inactive)

Cc1nnnn1/C(=C\c1ccccc1)C(=O)OCC(=O)N(C)C1CCS(=O)(=O)C1 (centres undefined)
cell count [1]: 254 cells | activation [2]: -0.4% (inactive)

COc1ccc(Nc2ncc3c(n2)CC(c2ccccc2)CC3=O)cc1 (centres undefined)
cell count [1]: 306 cells | activation [2]: -0.1% (inactive)

O=C(O)c1cccc(CSc2nnc(-c3ccc(Cl)cc3)o2)c1
cell count [1]: 424 cells | activation [2]: 0.2% (inactive)

Cc1nnc(SC(C)C)n(N)c1=O
cell count [1]: 256 cells | activation [2]: -1.1% (inactive)

CC1(C)CC(NC(=O)c2c(N)no[n+]2[O-])CC(C)(C)N1
cell count [1]: 241 cells | activation [2]: -0.3% (inactive)

O=C(O)C1CCCN1C(=O)c1cncc(Br)c1 (centres undefined)
cell count [1]: 262 cells | activation [2]: -0.2% (inactive)

CCOc1ncccc1C(=O)Nc1ccc(-c2ccc3nnc(C)n3n2)cc1
cell count [1]: 265 cells | activation [2]: -0.2% (inactive)

CCOc1ccccc1CNC(=O)CCc1cn(CC)c2ccccc12
cell count [1]: 381 cells | activation [2]: 0.3% (inactive)

CCOC(=O)C(CSCC(=O)c1ccc(Cl)cc1Cl)NC(=O)OC(C)(C)C (centres undefined)
cell count [1]: 359 cells | activation [2]: -0.1% (inactive)

Cc1ccc(/C=N/Nc2ccc3c(C(F)(F)F)cc(C(F)(F)F)nc3n2)cc1
cell count [1]: 447 cells | activation [2]: -0.2% (inactive)

FC(F)(F)c1cc(C(F)(F)F)c2ccc(N/N=C/c3ccccc3)nc2n1
cell count [1]: 408 cells | activation [2]: -0.3% (inactive)

CCOc1ccc(C=NCC(O)c2ccccc2)cc1 (centres undefined)
cell count [1]: 365 cells | activation [2]: -0.1% (inactive)

CC(C)CC(=O)Nc1nnc(S(=O)(=O)N(C)Cc2ccco2)s1
cell count [1]: 342 cells | activation [2]: -0.2% (inactive)

c1ccc(-c2cn3nc(-c4ccccc4)c(-c4ccccc4)nc3n2)cc1
cell count [1]: 374 cells | activation [2]: 0.6% (inactive)

CCCCc1ccc(C2C(C#N)=C(N)SC(N)=C2C#N)s1
cell count [1]: 340 cells | activation [2]: 0.2% (inactive)

COc1ccc(OC)c(C2=Nn3c(nnc3-c3cccc(OC(C)C)c3)SC2)c1
cell count [1]: 301 cells | activation [2]: -0.2% (inactive)

COc1ccccc1N1CCN(C2CCN(C(=O)COc3ccccc3)CC2)CC1
cell count [1]: 401 cells | activation [2]: -0.1% (inactive)

Cc1ccc(C(=O)N2CCN(c3ccccn3)CC2)cc1Cl
cell count [1]: 384 cells | activation [2]: -0.2% (inactive)

CC(C)c1ccc(/C=C/C(=O)NC2=NCCS2)cc1
cell count [1]: 384 cells | activation [2]: 0% (inactive)

COc1cc(/C=C(\NC(=O)c2ccccc2)C(=O)NCC(=O)O)c([N+](=O)[O-])cc1OC
cell count [1]: 349 cells | activation [2]: -0.1% (inactive)

COc1ccc(Nc2nc(Cl)c(C=O)s2)cc1
cell count [1]: 273 cells | activation [2]: 0.2% (inactive)

Cc1nc(Cl)sc1C(=O)Nc1cc(F)cc(F)c1
cell count [1]: 356 cells | activation [2]: -0.2% (inactive)

O=C(C1=C[C@H](c2ccc(C(F)(F)F)cc2)C[C@H](OCc2ccc(CO)cc2)O1)N1CCOCC1
cell count [1]: 338 cells | activation [2]: 0.1% (inactive)

COc1ccccc1NC(=O)CSCc1ccc([N+](=O)[O-])cc1
cell count [1]: 415 cells | activation [2]: -0.1% (inactive)

O=C(CSc1nnc(CNc2ccc(F)cc2)n1CC1CCCO1)N1CCOCC1 (centres undefined)
cell count [1]: 336 cells | activation [2]: 0.2% (inactive)

CC(C)N1CCC(NC(=O)Nc2ccc3c(c2)OCO3)CC1
cell count [1]: 361 cells | activation [2]: 0.1% (inactive)

C(=C\c1ccco1)/C1=NN(c2ccccc2)C(c2ccco2)C1 (centres undefined)
cell count [1]: 324 cells | activation [2]: 27.4% (inactive)

CCN(CC)C(=O)CSc1nnc(-c2ccccc2)n1-c1ccccc1
cell count [1]: 281 cells | activation [2]: 0.2% (inactive)

Cc1ccc(CNC(=O)CCS(=O)(=O)c2ccc3c(c2)NC(=O)CO3)cc1
cell count [1]: 376 cells | activation [2]: -0.2% (inactive)

CN(C)c1ccnc(Nc2ccccc2)c1C#N
cell count [1]: 373 cells | activation [2]: 0.3% (inactive)

CCOc1ccc2nc(SCC(=O)N3c4ccccc4Sc4ccccc43)c(C#N)cc2c1
cell count [1]: 304 cells | activation [2]: 112% (active)

COc1ccc(-c2cc(C(F)(F)F)nc(SCC(=O)Nc3ccc4c(c3)OCO4)n2)cc1
cell count [1]: 399 cells | activation [2]: -0.2% (inactive)

Cc1cccc(N(CC(=O)Nc2c(C)n(C)n(-c3ccccc3)c2=O)S(C)(=O)=O)c1C
cell count [1]: 361 cells | activation [2]: 0% (inactive)

CCOCCCNc1nc2c(C)cccn2c(=O)c1/C=C1\SC(=S)N(CC(C)C)C1=O
cell count [1]: 348 cells | activation [2]: 1% (inactive)

CCCc1cc(=O)n2[nH]c(C)c(-c3ccc(OC)cc3)c2n1
cell count [1]: 417 cells | activation [2]: -0.1% (inactive)

CCC1Sc2ccc(S(=O)(=O)CCC(=O)Nc3cc(C)ccn3)cc2NC1=O (centres undefined)
cell count [1]: 341 cells | activation [2]: -0.1% (inactive)

O=C(N/N=C/c1ccccc1F)c1cccc(NC(=O)c2ccccc2Cl)c1
cell count [1]: 329 cells | activation [2]: -0.2% (inactive)

O=[N+]([O-])c1ccc(/C=C/C2=NN(c3ccccc3)C(c3ccco3)C2)cc1 (centres undefined)
cell count [1]: 311 cells | activation [2]: 120% (active)

O=c1oc2ccccc2c(NCc2ccc(Cl)cc2)c1[N+](=O)[O-]
cell count [1]: 384 cells | activation [2]: -0.3% (inactive)

O=c1cnnc(SCc2ccc([N+](=O)[O-])cc2)[nH]1
cell count [1]: 243 cells | activation [2]: 0.2% (inactive)

CC1CCC(C(C)C)C(OC(=O)Cn2c(-c3ccc(F)cc3)[n+](C)c3ccccc32)C1 (centres undefined)
cell count [1]: 272 cells | activation [2]: 0.6% (inactive)

CCS(=O)(=O)N1CCC(C(=O)N2CCc3ccccc3C2)CC1
cell count [1]: 361 cells | activation [2]: 0% (inactive)

O=[N+]([O-])c1ccc(N/N=C/c2sc(N3CCOCC3)nc2-c2ccccc2)c(S(=O)(=O)Nc2ccc(Cl)cc2)c1
cell count [1]: 392 cells | activation [2]: 18% (inactive)

CC1=NNC(=O)/C1=C\c1cn(-c2ccccc2)nc1-c1ccccc1
cell count [1]: 396 cells | activation [2]: 68.5% (active)

Cc1nnnn1/C(=C\c1ccccc1)C(=O)OCC(=O)NC(C)(C)C
cell count [1]: 301 cells | activation [2]: -0.3% (inactive)

CC(C)(C)C1=CC=C(C(C)(C)C)C(=O)C1=O
cell count [1]: 365 cells | activation [2]: 24.1% (inactive)

COc1ccc(N2CCN(C(=O)c3cc(=O)c4ccc(C)cc4o3)CC2)cc1
cell count [1]: 331 cells | activation [2]: -0.2% (inactive)

O=C(C1CCCN(S(=O)(=O)c2cccc3nsnc23)C1)N1CCCCCC1 (centres undefined)
cell count [1]: 250 cells | activation [2]: 0.1% (inactive)

c1ccc(-c2cnn3c(-c4ccccc4)c(-c4ccccc4)nc3n2)cc1
cell count [1]: 310 cells | activation [2]: 42.5% (active)

CSc1cccc(N/C(=N/S(=O)(=O)c2ccccc2)NN)c1
cell count [1]: 310 cells | activation [2]: 0.6% (inactive)

CC(=O)Nc1nc(SCC(=O)Nc2nnc(C)s2)[nH]c(=O)c1NC(=O)c1cccs1
cell count [1]: 243 cells | activation [2]: 0.7% (inactive)

CCCCN(CCCC)CC(O)COc1ccccc1Br (centres undefined)
cell count [1]: 385 cells | activation [2]: -0.2% (inactive)

CCOc1ccc(S(=O)(=O)Nc2ccc(C(=O)N3CCCC3)cc2)cc1C(N)=O
cell count [1]: 319 cells | activation [2]: 0% (inactive)

COCCNC(=O)C(c1ccc(F)cc1)N(C(=O)CCC(=O)Nc1ccccn1)c1cccc(C)c1 (centres undefined)
cell count [1]: 316 cells | activation [2]: -0.2% (inactive)

Cc1c(C2N3CC4(C)CN2CC(C)(C3)C4=O)c2ccccc2n1C (centres undefined)
cell count [1]: 309 cells | activation [2]: 0.1% (inactive)

Cc1ccc2c(C)c(C(=O)N3CCN(Cc4ccc5c(c4)OCO5)CC3)oc2c1C
cell count [1]: 372 cells | activation [2]: -0.1% (inactive)

CCCCCCCCCCOC(=O)Cn1c(COc2cccc(C)c2)[n+](C)c2ccccc21
cell count [1]: 401 cells | activation [2]: 31.3% (inactive)
